This is an account of results in PubChem BioAssay (NCATS).

Experiment [1] relates to Zika virus NS2B-NS3 protease. The experiment can be described thus: Primary screen GU AMC qHTS for Zika virus inhibitors (AID 1347154). Further: nearly all actives have a fitted effect of over 70% in size. The procedure, abridged:
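Fluorogenic AMC-substrate cleavage by noncovalent NS2B-NS3 protease complex (25 nM, pH 8.0 Tris buffer with Tween 20) followed for 15 minutes at room temperature (~20% conversion). Percent inhibition from ex340/em450 signal change, fitted by 4-parameter Hill equation.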
In general terms: qHTS replaces the single test concentration by a dilution series.

For experiment [2], the system named is Zika virus NS2B-NS3 protease (unlinked complex). Kind of experiment: Primary screen GU Rhodamine qHTS for Zika virus inhibitors: Unlinked NS2B-NS3 protease assay (AID 1347159). Further: nearly all actives have a fitted effect of over 60% in size. In outline:
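Buffer 10 mM Tris-HCl pH 8.0, 0.01% Tween 20. Unlinked protease 25 nM; compound preincubation 15 min, RT, protected from light. Substrate Rhod110, 1.5 microM; ~15% conversion in 15 min.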

Experiment [3] relates to Zika virus NS2B-NS3 protease (linked construct). Kind of experiment: Primary screen NINDS Rhodamine qHTS for Zika virus inhibitors (AID 1347160). Further: nearly all actives have a fitted effect of over 55% in size. The conditions noted are these: outcome: dose series up to 57.1 µM. In outline: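 Aprotinin served as in-plate control. Conditions: 25 nM linked NS2B-NS3, pH 8.0 Tris buffer, titrated compounds, 15 min preincubation and 15 min reaction with 1.5 microM Rhod110 substrate at room temperature.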

SMILES strings stand for the structures. Inconclusive results are not listed. Entries that show only a call come without a potency. The source made the active and inactive calls. The call rests on the fitted dose curve; in most records, active means well fitted curve in the direction sought with a large enough effect; inconclusive means small, poorly fitted or top-dose-only effect, or another doubt; inactive means no such curve, though single readings can be large; an effect the other way counts as inactive or inconclusive.

`CN(C)CCCOc1nn(Cc2ccccc2)c2ccccc12`: in experiment [1], the Potency result was “inactive”. The compound was called inactive in experiment [2] and in experiment [3].
Turning to `Cc1ccc(C(=O)C(C)CN2CCCCC2)cc1` (centres undefined), the Potency entry in experiment [1] was “inactive”. The outcome in experiment [2] and in experiment [3] was inactive.
Consider `C#C[C@]1(OC(C)=O)CC[C@H]2[C@@H]3CCC4=C[C@@H](OC(C)=O)CC[C@@H]4[C@H]3CC[C@@]21C`, for which the Potency result in experiment [1] was “inactive”. For the same compound, the result in experiment [2] and in experiment [3] was inactive.
For `Cc1ccccc1C(=O)Nc1ccc(C(=O)N2CCCC(N(C)C)c3ccccc32)cc1` (centres undefined), in experiment [1], the Potency result was “inactive”. The call in experiment [2] and in experiment [3] was inactive.
Consider `C[C@]12CC[C@H]3[C@@H](CCC4=CC(=O)CC[C@@]43C)[C@@H]1CC[C@@H]2C(=O)CO`, for which, in experiment [1], the Potency result was “inactive”.
Still for that read-out and setting: with `Oc1c(I)cc(I)c2cccnc12` the entry was “inactive”.
For `CC(=O)N/N=C/c1ccc([N+](=O)[O-])o1`, the Potency result in experiment [1] was “inactive”.
Consider `COc1ccc(CN2CCN(C(c3ccc(F)cc3)c3ccc(F)cc3)CC2)c(OC)c1OC`, for which the Potency entry in experiment [1] is “inactive”. Also, the result in experiment [2] and in experiment [3] was inactive.
For the compound `CCCCOc1ccc(OCCCN2CCOCC2)cc1`, the Potency entry in experiment [1] was “inactive”.
Regarding `COC(=O)CCc1ccc(OCC(O)CNC(C)C)cc1` (centres undefined), the Potency result in experiment [1] is “inactive”. In addition, the compound was called inactive in experiment [2] and in experiment [3].
With `CC(=O)Oc1ccc(C(=C2CCCCC2)c2ccc(OC(C)=O)cc2)cc1`, in experiment [1], the Potency entry is “inactive”.
Turning to `COC(=O)C1=C(C)NC(C)=C(C(=O)O[C@@H]2CCCN(Cc3ccccc3)C2)[C@@H]1c1cccc([N+](=O)[O-])c1`, the Potency entry in experiment [1] is “inactive”. Also, the compound was called inactive in experiment [2] and in experiment [3].
`CC(C)n1nc(-c2cc3cc(O)ccc3[nH]2)c2c(N)ncnc21`: the Potency entry in experiment [1] is “inactive”. The call in experiment [2] and in experiment [3] was inactive.
On to `CC(C)(C)NC(=O)[C@@H]1CN(Cc2cccnc2)CCN1C[C@@H](O)C[C@@H](Cc1ccccc1)C(=O)N[C@H]1c2ccccc2C[C@H]1O`, for which the Potency entry in experiment [1] was “inactive”. For the same compound, the compound was classed as inactive in experiment [2] and in experiment [3].
Take `CCCCCCc1ccc(O)cc1O`: the Potency entry in experiment [1] is “inactive”.
Still for that read-out and setting: with `Nc1ccc(C(=O)O)cc1` the entry was “inactive”; with `N[C@@H](CCC(=O)N[C@@H](CS)C(=O)NCC(=O)O)C(=O)O`, “inactive”.
Consider `OCc1ccccc1O`, for which, in experiment [1], the Potency result was “inactive”.
On to `NC(=NCCCCCCN=C(N)/N=C(\N)Nc1ccc(Cl)cc1)/N=C(\N)Nc1ccc(Cl)cc1`, for which the compound was classed as inactive in experiment [2] and in experiment [3].
In the case of `CCN(CC)CCNC(=O)COc1ccc(Cl)cc1`, the Potency result in experiment [1] is “inactive”.
Same read-out and setting: for `CC(C)COC(=O)c1ccc(N)cc1` the value was “inactive”.
On to `CN1[C@@H]2CC[C@H]1CC(OC(=O)c1c[nH]c3ccccc13)C2` (some centres undefined), for which the Potency entry in experiment [1] is “inactive”. The compound was classed as inactive in experiment [2] and in experiment [3].
Turning to `CC1(C)OC[C@@H](COC(=O)CCc2ccc(OC[C@@H](O)CNCCNC(=O)N3CCOCC3)cc2)O1`, in experiment [1], the Potency entry is “inactive”.
With `CN1CCN(C(c2ccccc2)c2ccccc2)CC1`, the Potency entry in experiment [1] is “inactive”. The compound was classed as inactive in experiment [2] and in experiment [3].
`CCCCS(=O)(=O)N[C@@H](Cc1ccc(OCCCCC2CCNCC2)cc1)C(=O)O`: the Potency result in experiment [1] was “inactive”. Moreover, the result in experiment [2] and in experiment [3] was inactive.
Turning to `OC[C@H]1O[C@H](O[C@]2(CCl)O[C@H](CCl)[C@@H](O)[C@@H]2O)[C@H](O)[C@@H](O)[C@H]1Cl`, the Potency entry in experiment [1] is “inactive”. The outcome in experiment [2] and in experiment [3] was inactive.
Take `CN1C(CCl)Nc2cc(Cl)c(S(N)(=O)=O)cc2S1(=O)=O` (centres undefined): the Potency result in experiment [1] was “inactive”. The compound was called inactive in experiment [2] and in experiment [3].
For the compound `O=c1[nH]c(=O)n([C@H]2CCCO2)cc1F`, the Potency entry in experiment [1] was “inactive”. In addition, the compound was classed as inactive in experiment [2] and in experiment [3].
For `O=C(OCCOCCO)c1ccccc1Nc1cccc(C(F)(F)F)c1`, the Potency entry in experiment [1] was “inactive”. Further, the call in experiment [2] and in experiment [3] was inactive.
`O=C1c2ccccc2C(=O)C1c1ccccc1`: the Potency result in experiment [1] was “inactive”.
As to `CN1CCC[C@@H]1c1cccnc1`, the Potency entry in experiment [1] is “inactive”. For the same compound, in experiment [3], the outcome was inactive.
Consider `Cc1ccc(Nc2c(F)cccc2Cl)c(CC(=O)O)c1`, for which the Potency entry in experiment [1] was “inactive”. The call in experiment [2] was inactive.
`CCOC(=O)/C=C(C)/C=C/C=C(C)/C=C/c1c(C)cc(OC)c(C)c1C`: the Potency entry in experiment [1] was “inactive”.
Same read-out and setting: for `OC[C@@H](O)[C@@H](O[C@@H]1O[C@H](CO)[C@H](O)[C@H](O)[C@H]1O)[C@H](O)[C@@H](O)CO` the value was “inactive”.
On to `Cc1nc2n(c(=O)c1CCN1CCC(c3noc4cc(F)ccc34)CC1)CCC[C@H]2O`, for which the Potency result in experiment [1] is “inactive”. In addition, the compound was classed as inactive in experiment [2] and in experiment [3].
As for `COc1cccc(OC)c1C(=O)N[C@@H]1C(=O)N2[C@@H]1SC(C)(C)[C@@H]2C(=O)O`, the Potency result in experiment [1] is “inactive”. For the same compound, the compound was called inactive in experiment [3].
Consider `Nc1ccc(C(=O)Nc2ccccc2N)cc1`, for which the Potency entry in experiment [1] was “inactive”.
On to `CC(=O)OCC(=O)[C@@]1(O)[C@H](C)C[C@H]2[C@@H]3CCC4=CC(=O)C=C[C@]4(C)[C@@]3(F)[C@@H](O)C[C@@]21C`, for which, in experiment [1], the Potency result was “inactive”. Besides, the compound was called inactive in experiment [2] and in experiment [3].
As for `O=c1[nH]c(=O)n([C@H]2C[C@H](O)[C@@H](CO)O2)cc1C(F)(F)F`, in experiment [1], the Potency result was “inactive”.
